Source: PubChem BioAssay
An excerpt weighted towards active compounds, which were near 19% of everything screened.
DT40 TDP1 no CPT – qHTS for Inhibitors of human tyrosyl-DNA phosphodiesterase 1 (TDP1): qHTS in cells in absence of CPT | DT40 Tdp1-/- hTDP1 cells, no CPT, ATP luminescence, 48 h | Potency, µM (series often up to 46.2 µM), for the others: at the highest dose activity change, negative = growth inhibition, hits mostly inhibitors | 420,000 compounds, 15% hits | AID 686978, 2013; also: potency is read from the fitted curve at half-maximal effect; % is scaled to controls: 0 for no effect and ±100 for the full control effect; nearly all actives have a fitted effect of over 55% in size
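Cells were dispensed at 400 per well, compounds added by pin tool, plates incubated ≥48 hr at 37 °C, then CellTiter-Glo added for 30 min at room temperature before luminescence reading. Line: DT40 Tdp1-/- complemented with hTDP1; camptothecin omitted.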
TGFb inhibitor – TGF-b pathway inhibition | HepG2 CAGA-GFP TGF-b/SMAD3 reporter, GFP fluorescence, 18 h; TGF-beta stimulated, 500 pg/mL final | Potency, µM (titrated, usually from 46.1 µM), inactives show at the top dose activity, negative = inhibition, hits mostly inhibitors | 410,000 compounds, 1.2% hits | AID 588855; also: potency is read from the fitted curve at half-maximal effect; % is scaled to controls: 0 for no effect and ±100 for the full control effect; nearly all actives have a fitted effect of over 65% in size
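TGF-beta reporter screen: HEPG2 CAGA-GFP, 1% FBS, 500 pg/mL TGF-beta final, 18 h; per-cell GFP summed per well; curves fitted and categorized by class.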
DT40 TDP1 CPT – growth inhibition of DT40 Tdp1-/-;hTDP1 cells with camptothecin (screen for TDP1 inhibitors); chicken DT40 Tdp1-/-;hTDP1 cells + 20 nM CPT, ATP luminescence, 48 h; Potency, µM (highest dose often 46.2 µM), for the others: at the highest dose activity change, negative = growth inhibition, actives largely listed as inhibitors; 420,000 compounds, 12% hits; also: potency is read from the fitted curve at half-maximal effect; % is scaled to controls: 0 for no effect and ±100 for the full control effect; nearly all actives have a fitted effect of over 55% in size
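Cell growth measured by CellTiter-Glo luminescence after a minimum 48 h, 37 C compound exposure with 20 nM CPT in Tdp1-knockout DT40 cells stably expressing hTDP1, seeded 400/well; qHTS titration format.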
HepG2 tox – HepG2 cytotoxicity, counter-screen for TGF-b inhibitors; HepG2 CAGA-GFP viability, ATP luminescence, 18 h; Potency, µM (top dose mostly 46.1 µM), for inactives: at the highest dose activity change, negative = cytotoxicity, hits mostly cytotoxic; 410,000 compounds, 0.76% hits; also: potency is read from the fitted curve at half-maximal effect
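CellTiter-Glo luminescence gave cytotoxicity after 18 hours at 37 degrees C. The cells were HepG2 CAGA-GFP in 1% FBS DMEM, stimulated with 500 pg/mL TGF-beta after compound addition. %Activity was normalised to no-cell wells (complete cell-killing) and DMSO (no toxicity), and curves were fitted and classified.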
IL-1B inflam inh – inhibitors of inflammasome signaling (IL-1 beta secretion) | THP-1 LPS/ATP IL-1B secretion, AlphaLISA, 16 h; hits give low values | activity change, % at 57.5 µM | 360,000 compounds, 4.7% hits; in the data active = activity change below about -50%; inconclusive = mostly about -30% to -49%; also: % is scaled to controls: 0 for no effect and ±100 for the full control effect
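THP-1 cells pretreated 1 hr with compounds (up to 57.5 uM final), then stimulated with LPS (250 ng/mL final) plus ATP (1.25 mM final); secreted IL-1B measured by AlphaLISA after 16 hr, decreased signal indicating inhibition.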
S-ASM inh – human S-ASM enzyme inhibition. P17405. placental ASM, HMU-PC fluorogenic substrate, 60 min. Potency, µM (doses to about 57.5 µM), inactives show at the highest dose activity change, negative = inhibition, hits mostly inhibitors. 340,000 compounds, 0.006% hits; also: potency is read from the fitted curve at half-maximal effect
Target sequence (P17405 47-631 limits assumed): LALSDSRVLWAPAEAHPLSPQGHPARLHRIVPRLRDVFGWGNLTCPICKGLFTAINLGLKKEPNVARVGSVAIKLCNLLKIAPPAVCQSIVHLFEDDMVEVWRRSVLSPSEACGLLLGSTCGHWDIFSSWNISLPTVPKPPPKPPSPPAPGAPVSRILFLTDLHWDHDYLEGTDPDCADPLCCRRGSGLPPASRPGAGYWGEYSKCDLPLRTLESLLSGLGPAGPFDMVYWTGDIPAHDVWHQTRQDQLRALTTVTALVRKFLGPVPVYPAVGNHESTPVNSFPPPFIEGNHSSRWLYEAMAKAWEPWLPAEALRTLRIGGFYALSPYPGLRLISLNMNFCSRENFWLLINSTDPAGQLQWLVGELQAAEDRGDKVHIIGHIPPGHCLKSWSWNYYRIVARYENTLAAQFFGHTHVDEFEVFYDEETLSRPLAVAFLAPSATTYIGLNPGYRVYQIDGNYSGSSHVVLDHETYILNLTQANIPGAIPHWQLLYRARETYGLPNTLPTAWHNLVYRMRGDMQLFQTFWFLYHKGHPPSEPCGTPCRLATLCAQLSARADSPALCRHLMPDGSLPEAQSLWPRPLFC
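Fluorogenic HMU-PC substrate (9 uM final) is turned over by placental ASM in 60 min at 37 C after a 10 min compound preincubation. Reaction ended by alkaline stop (pH 10), with fluorescence read at 386/447 nm.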
Numbers without * were called inactive; ? = inconclusive; . = no result given; [ ] = another dose, or the depositor's remark. Unless noted, calls follow the shape of the dose curve; as a rule, active = well fitted curve in the direction sought with a large enough effect; inconclusive = small, poorly fitted or top-dose-only effect, or another doubt; inactive = no such curve, though single readings can be large; an effect the other way counts as inactive or inconclusive.

SMILES | DT40 TDP1 no CPT | TGFb inhibitor | DT40 TDP1 CPT | HepG2 tox | IL-1B inflam inh | S-ASM inh
CCN(CC)C(=O)c1nc[nH]c1C(=O)N(CC)CC | 13% | ? | 13% | 3% | 0 | 6%
CCCCNC(=O)c1nn2c(C(F)(F)F)cc(-c3ccccc3)nc2c1Br | 21µM* | 37% | ? | -1% | -5 | -5%
COc1ccc(C(=O)COC(=O)CCCC(=O)Nc2ccc(C(C)=O)cc2)cc1 | -23% | -7% | 2% | -18% | . | .
CCNc1nc2c(c(=O)n(C)c(=O)n2C)n1CCCc1ccccc1 | 5.8µM* | -9% | 12µM* | -14% | -9 | -3%
Cc1nc(N2CCN(c3ccccc3O)CC2)c2c(-c3ccccc3)csc2n1 | 16µM* | -4% | ? | -1% | -62* | -8%
CCn1cc(CN2CCN(CCC(C)C)C(CCO)C2)c2ccccc21 (stereo not given) | ? | -16% | ? | 11µM* | 5 | 4%
N#CCNC(=O)c1nn2c(C(F)(F)F)cc(-c3ccccc3)nc2c1Br | 18% | -6% | 0% | 6% | 13 | 10%
Nc1cccc(Nc2ccccc2)c1 | 1% | 0% | 0% | 1% | 20 | 5%
Cc1ccc2nc(CSc3nnc(NC(=O)COc4ccccc4)s3)cc(=O)n2c1 | 1% | -22% | -8% | 0% | . | .
CC(=O)NCCC(=O)Nc1cc(S(=O)(=O)N2CCCCC2)ccc1N1CCCCC1 | 23µM* | 2% | ? | -12% | -2 | 6%
COC(=O)c1ccc(-n2nnnc2SCC(=O)Nc2ccccc2C(=O)OC)cc1 | ? | 16% | ? | 7% | 19 | 2%
CCOC(=O)c1c(-c2ccccc2)csc1NC(=O)CSc1nc(C)cc(C)n1 | 23µM* | ? | ? | -11% | -22 | -9%
Cc1ccc(Cn2c(=N)n(CC(O)COc3ccccc3)c3ccccc32)cc1 (stereo not given) | 9.2µM* | ? | 18µM* | 2.8µM* | 0 | -2%
Cc1ccc2c(c1)C(c1ccccc1)N(C(=O)c1ccc(Br)o1)CC(=O)N2 (stereo not given) | 21µM* | -10% | 21µM* | -19% | -11 | -5%
COc1ccc(CCNC(=O)c2cc3n(n2)CCCN(Cc2ccc(C)cc2)C3=O)cc1OC | 21µM* | -24% | ? | -24% | . | .
O=C(Nc1ccn(CCCN2CCN(c3ncccn3)CC2)c(=O)n1)OCc1ccccc1 | ? | -11% | ? | -7% | -20 | .
CN(C)C(=O)CN1C(=O)NC(c2ccccc2)(c2ccccc2)C1=O | 9% | 4% | -3% | 1% | -14 | 0%
CCOc1cc(/C=N\NC(=O)c2ccc(C)nc2)ccc1OC(=O)c1ccc(F)cc1 | ? | 3% | -27% | 11% | 2 | -3%
CCOC(=O)C1=CCC(c2ccccc2C)N(S(=O)(=O)c2ccc(C)cc2)C1 (stereo not given) | 15µM* | ? | 10µM* | -20% | 52 | .
COc1ccc(N2CC(NC(=O)c3cc4ccccc4o3)CC2=O)cc1OC (stereo not given) | ? | -16% | ? | 0% | . | .
CCN(c1ccc(OC)cc1)S(=O)(=O)c1cc(-c2cc(C)no2)ccc1C(C)C | 21µM* | -6% | ? | 4% | 2 | -4%
CCCCCCCn1c(=N)n(CC(=O)c2ccco2)c2ccccc21 | ? | ? | 21µM* | -92% | -80* | -1%
CC(C)(C)C1=C(C#N)C(c2ccncc2)C(C#N)=C(N)O1 (stereo not given) | 29µM* | -7% | 18µM* | -11% | -8 | 9%
COc1cc(-c2nnc(SCC(=O)N(Cc3ccccc3)C(C)(C)C)o2)cc(OC)c1OC | 15µM* | ? | 13µM* | -15% | -56* | -4%
COC(=O)c1sc(-c2ccccc2)cc1NC(=O)c1cccc(Cl)c1 | ? | 21% | 5% | 0% | . | .
SMILES | DT40 TDP1 no CPT | TGFb inhibitor | DT40 TDP1 CPT | HepG2 tox | IL-1B inflam inh | S-ASM inh
COC(=O)c1ccc2c(=O)n(CCCCCC(=O)O)c(=S)[nH]c2c1 | ? | 3% | -24% | 2% | 42 | 9%
CC(=O)c1cccc(NC(=O)C2CC(=O)N(C3CCCC3)C2)c1 (stereo not given) | -1% | 7% | 10% | -1% | -1 | 0%
CCCCNC(=S)NCc1ccc2c(c1)cc(C)n2C | ? | ? | ? | -32% | 10 | -2%
CCOc1ccccc1C(=O)N[C@H](C(=O)OCc1csc(CC(=O)Nc2ccc(C)cc2)n1)C(C)C | 15µM* | ? | 18µM* | 7% | ? | -5%
Cc1cc(C(=O)N/N=C/c2ccc(C)o2)c2ccccc2n1 | 1.3µM* | ? | 1.5µM* | 2% | 52 | 2%
COc1cccc(OCCSc2nc3ccccc3c(=O)[nH]2)c1 | 21µM* | 20% | -4% | 0% | 24 | -5%
O=C(COC(=O)c1cc(Cl)nc(Cl)c1)NC1CCCCCC1 | 1% | 25% | -1% | 11% | 14 | 0%
COCC(=O)N1CCC2(CC1)CN(Cc1nccs1)C2 | -19% | . | -19% | . | . | .
Cc1cc(C)c2cc(C#N)c(NCCNC(=O)c3ccccc3)nc2c1 | ? | . | ? | . | -27 | .
Cc1cc(C)c(-c2csc(NC(=O)c3n[nH]c(=O)c4ccccc34)n2)c(C)c1 | 4.1µM* | 0% | 9.2µM* | -17% | 24 | 2%
Cc1c(Cl)cccc1NC(=O)CNC(=O)CCS(=O)(=O)c1ccc(F)cc1 | -30% | -25% | -13% | -4% | -21 | -1%
COc1cc(OC)c(NC(=O)N2CCc3c(sc4c3CCCC4)C2c2ccccc2)cc1Cl (stereo not given) | 21µM* | 0% | ? | -6% | . | .
O=C(Nc1cccc(-c2csc(-c3ccccc3)n2)c1)c1cccs1 | 16µM* | ? | 18µM* | -42% | -63* | -22%
